Measured values reported in PubChem BioAssay (NCATS).
Results filed as inconclusive are left out. The source made the active and inactive calls. Calls follow the shape of the dose curve; as a rule, active = well fitted cell-killing curve with a large enough effect; inconclusive = small, poorly fitted or top-dose-only effect, or effect the other way; inactive = no such curve, though single readings can be large or run the other way.

Assay: Quantitative High-Throughput drug screen in 47 multiple myeloma cell lines against the NCATS MIPE library collection: INA6_PLB cell viability assay (AID 1918965; also: nearly all actives have a fitted effect of over 55% in size)
Settings: INA6 myeloma viability, CellTiter-Glo ATP luminescence, 48 h; series mostly up to 45.8 µM; viability (% of control): at the top concentration
Source text: PI: Beverly A. Mock Ph.D.
Laboratory of Cancer Biology and Genetics,
Center for Cancer Research, National Cancer Institute,
National Institute of Health, Bethesda, Maryland
Drug resistance and disease progression are common in multiple myeloma (MM) patients, underscoring the need for new therapeutic combinations. […] We hypothesized that effective combinations would reduce MYC expression and enhance p16 activity. […] These preclinical data identify potentially useful drug combinations for evaluation in drug-resistant MM and reveal potential mechanisms of combined drug sensitivity.
Described herein is the primary MIPE qHTS used to cherrypick compounds. Validated compounds were then further tested for potential synergistic activiy.
[1] Peat TJ, Gaikwad SM, Dubois W, Gyabaah-Kessie N, Zhang S, Gorjifard S, Phyo Z, Andres M, Hughitt VK, Simpson RM, Miller MA, Girvin AT, Taylor A, Williams D, D'Antonio N, Zhang Y, Rajagopalan A, Flietner E, Wilson K, Zhang X, Shinn P, Klumpp-Thomas C, McKnight C, Itkin Z, Chen L, Kazandijian D, Zhang J, Michalowski AM, Simmons JK, Keats J, Thomas CJ, Mock BA. Drug combinations identified by high-throughput screening promote cell cycle transition and upregulate Smad pathways in myeloma. Cancer Lett. 2023 Aug 1;568:216284. doi: 10.1016/j.canlet.2023.216284. Epub 2023 Jun 24. PMID: 37356470; PMCID: PMC10408729.
SEQUENCE No. (e.g., 1, 2, 3, etc.); […] (e.g., Cells, Incubation, Reagent, etc.); VALUE and DESCRIPTION.
1; Cells; 5 uL; white, solid bottom 1536-well Greiner assay plate.
2; Compounds; 23 nL; Kalypsis pin tool (Wako USA) equipped with a 1536-well pin head to transfer to the assay plates.
3; Incubation; 48 hours; 37C incubation.
4; Reagent;5uL; CellTiter Glo (Promega).
5; Detector; 425V; Luminescence; Viewlux PerkinElmer.
NOTES (numbers refer to Sequence numbers above)
1. The cell-based screening methods employed in this study were like those previously published. Briefly, the corresponding myeloma cell lines were screened in 1,536-well plates with 500 cells, 5-uL per well for inhibition of cell viability (assessed by measuring ATP levels with CellTiterGlo).
2. NCATS MIPE 4.0 library of approved and investigational drugs were added using the Kalypsis pin tool. Wells treated with DMSO only for 100% viability and media only wells for 0% viability were used as controls.
3. The assay plates were covered and incubated for 48 hours in a 37C, 5% CO2 incubator with controlled humidity.
4. After 48 hours, CellTilter-GloTM luminescent substrate mix (Promega) reagent was added to the assay plate and plates we incubated for 5 min at room temperature.
5. Signal was measured as median relative luminescence units on a ViewLux (PerkinElmer) multiplate reader.
[1] Heske CM, Davis MI, Baumgart JT, Wilson K, Gormally MV, Chen L, Zhang X, Ceribelli M, Duveau DY, Guha R, Ferrer M, Arnaldez FI, Ji J, Tran HL, Zhang Y, Mendoza A, Helman LJ, Thomas CJ. Matrix Screen Identifies Synergistic Combination of PARP Inhibitors and Nicotinamide Phosphoribosyltransferase (NAMPT) Inhibitors in Ewing Sarcoma. Clin Cancer Res. 2017 Dec 1;23(23):7301-7311. doi: 10.1158/1078-0432.CCR-17-1121. Epub 2017 Sep 12. PMID: 28899971; PMCID: PMC6636827.
Potency is read from the fitted curve at half-maximal effect.

| SMILES | Potency | viability (% of control) |
| --- | --- | --- |
| CN1CCN(CCOc2cc(OC3CCOCC3)c3c(Nc4c(Cl)ccc5c4OCO5)ncnc3c2)CC1 | 2.96 µM (active) | – |
| O=C(NCc1ccccc1)c1csc(Nc2ccncn2)n1 | 11.8 µM (active) | – |
| Cc1c(NC(=O)c2ccc(C(C)(C)C)cc2)cccc1-c1cn(C)c(=O)c(Nc2ccc(C(=O)N3CCOCC3)cc2)n1 | 23.5 µM (active) | – |
| O=c1cc(N2CCOCC2)oc2c(-c3cccc4c3sc3ccccc34)cccc12 | 2.96 µM (active) | – |
| O=C(O)c1ccc(-c2cc3cccnc3c(-c3ccc4nonc4c3)n2)cc1 | 20.9 µM (active) | – |
| CS(=O)(=O)N(Cc1ccco1)CC(O)Cn1c2ccccc2c2ccccc21 (stereo not given) | 18.7 µM (active) | – |
| CCC(CC)[C@H](NC(C)=O)[C@@H]1[C@H](O)[C@@H](C(=O)O)C[C@@H]1N=C(N)N | – | 104% (inactive) |
| CC[C@@H]1C=C(C)C[C@H](C)C[C@H](OC)[C@H]2O[C@@](O)(C(=O)C(=O)N3CCCC[C@@H]3C(=O)O[C@H](C(C)=C[C@@H]3CC[C@H](Cl)[C@H](OC)C3)[C@H](C)[C@@H](O)CC1=O)[C@H](C)C[C@H]2OC | 5.26 µM (active) | – |
| O=C1c2ccccc2-[n+]2ccc3c([nH]c4ccccc43)c21 | 1.18 µM (active) | – |
| COc1cccc2c1CCCC2CCCN1CCN(C2CCCCC2)CC1 (stereo not given) | 16.6 µM (active) | – |
| CCNc1cc(NC2CCC(O)CC2)nc(Nc2ccc3c(ccn3Cc3ccccc3)c2)n1 (stereo not given) | 16.6 µM (active) | – |
| COc1cc(Nc2ncc(F)c(Nc3ccc4c(n3)NC(=O)C(C)(C)O4)n2)cc(OC)c1OC | 1.18 µM (active) | – |
| CC(C)[C@H](CO)Nc1nc(Nc2ccc(C(=O)O)c(Cl)c2)c2ncn(C(C)C)c2n1 | 0.059 µM (active) | – |
| COc1cc2ncnc(-n3nc(-c4ccccn4)nc3N)c2cc1OC | 7.43 µM (active) | – |
| O=C(O)CCC1CCC(c2cc(F)ccc2F)(S(=O)(=O)c2ccc(Cl)cc2)CC1 (stereo not given) | 3.32 µM (active) | – |
| O=c1c(-c2ccc(O)cc2)coc2cc(OC3O[C@H](CO)[C@H](O)[C@H](O)[C@H]3O)cc(O)c12 (stereo not given in full) | 10.5 µM (active) | – |
| Cc1cc(OCCCc2c(C(=O)O)n(Cc3cccnc3)c3c(-c4c(COc5ccc(N6CCN([S+](C)(=O)[O-])CC6)cc5)nn(C)c4C)cccc23)cc(C)c1Cl | 18.7 µM (active) | – |
| Nc1ncnc2c1ncn2[C@@H]1O[C@H](CO)C[C@@H]1O | – | 115% (inactive) |
| CC=CC(=O)N(CC)c1ccccc1C | – | 140% (inactive) |
| CC[C@H]1OC(=O)[C@H](C)C(=O)[C@H](C)[C@@H](O[C@H]2O[C@H](C)C[C@H](N(C)C)[C@@H]2O)[C@](C)(OC)C[C@@H](C)C(=O)[C@H](C)[C@H]2N(CCCCn3cnc(-c4cccnc4)c3)C(=O)O[C@]12C | – | 138% (inactive) |

| SMILES | Potency | viability (% of control) |
| --- | --- | --- |
| O=C(Nc1ccccc1Br)N[C@@H]1CCN(c2ccc(C(F)(F)F)cn2)C1 | 16.6 µM (active) | – |
| Cc1ccccc1C(C(=O)NC1CCCCC1)N(C(=O)Cn1ccnc1C)c1cccc(F)c1 (stereo not given) | – | 153% (inactive) |
| O=c1cc(CN2CCOCC2)occ1OCCCCCSc1ccnc2cc(C(F)(F)F)ccc12 | 7.43 µM (active) | – |
| COc1ccc(-c2nc(N3CCOCC3)c3sc(CN(C)c4ncc(C(=O)NO)cn4)cc3n2)cn1 | – | 1.67% (inactive) |
| CO[C@H]1C=CC=C(C)C(=O)NC2=CC(=O)C(NCCN(C)C)=C(C[C@@H](C)C[C@H](OC)[C@@H](O)[C@@H](C)C=C(C)[C@@H]1OC(N)=O)C2=O | 0.0235 µM (active) | – |
| O=C(O)c1ccccc1C(=O)Nc1ccc(-c2ccccc2)cc1 | – | 152% (inactive) |
| CC1(C)CCC[C@@]2(C)[C@@H]1CC[C@@]1(C)OC(=O)C[C@H]21 | – | 139% (inactive) |
| COc1cccc(-c2cc(=O)c3ccccc3o2)c1N | 2.35 µM (active) | – |
| COc1ccc(-c2coc3cc(O)ccc3c2=O)cc1 | – | 133% (inactive) |
| CC(C)=CC[C@@H](O)C1=CC(=O)c2c(O)ccc(O)c2C1=O | 0.296 µM (active) | – |
| O=C(Nc1ccccc1-c1cn2c(CN3CCNCC3)csc2n1)c1cnc2ccccc2n1 | 9.35 µM (active) | – |
| N[C@H](CSC(c1ccccc1)(c1ccccc1)c1ccccc1)C(=O)O | 7.43 µM (active) | – |
| C[C@H](NC(=O)C(=O)Nc1ccccc1C(C)(C)C)C(=O)N[C@@H](CC(=O)O)C(=O)COc1c(F)c(F)cc(F)c1F | 18.7 µM (active) | – |
| CC(C)(C(=O)NCC(F)(F)C(F)(F)F)C(=O)N[C@@H]1C(=O)Nc2ccccc2-c2ccccc21 | 18.7 µM (active) | – |
| NS(=O)(=O)c1ccc(NC2=CC(=O)c3ccccc3C2=O)cc1 | 11.8 µM (active) | – |
| NC(CO)(CO)CCc1ccc(Sc2cccc(OCc3ccccc3)c2)cc1Cl | 9.35 µM (active) | – |
| CS(=O)c1ccc(-c2nc(-c3ccc(F)cc3)c(-c3ccncc3)[nH]2)cc1 (stereo not given) | 3.4 µM (active) | – |
| O=C(Nc1cccc(Br)c1)c1cccc(S(=O)(=O)N2CCCCCC2)c1 | 18.7 µM (active) | – |
| NC(=O)c1ccc2nc(-c3ccc(Oc4ccc(Cl)cc4)cc3)[nH]c2c1 | 0.0209 µM (active) | – |
| Clc1ccc(C(c2ccc(Cl)cc2)n2cc[n+](CC(OCc3ccc(Cl)cc3Cl)c3ccc(Cl)cc3Cl)c2)cc1 (stereo not given) | 8.33 µM (active) | – |
